Bioassay records deposited in PubChem by National Center for Advancing Translational Sciences (NCATS).
Shown are actives, neighbours in structure and some others; about 12% of the full set was active somewhere.
SARS PLP yeast: inhibitors of SARS-CoV papain-like protease in yeast | S. cerevisiae expressing SARS-CoV PLpro, growth rescue | Potency, µM (doses to about 32.9 µM), usual class: activators | 0.19% of 330,000 active | AID 485353; calls by dose curve; further: nearly all actives have a fitted effect of over 55% in size
Pf growth 96h: inhibits malaria parasite growth, 96 h; P. falciparum luciferase reporter growth, 96 h; Potency, µM (series often up to 28.7 µM), usual class: inhibitors; 6.9% of 320,000 active
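Cell-based qHTS: luciferase-tagged P. falciparum in erythrocytes (2% hematocrit, 0.05% parasitemia final) incubated with compounds for 96 hours, 37 C, 5% CO2; luciferase detection reagent then added and luminescence measured.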
NS1 inh: inhibitors of influenza NS1 protein function; AID 2326; Potency, µM (highest dose often 46.1 µM); 0.4% of 270,000 active; calls by dose curve; further: actives are rising curves; nearly all actives have a fitted effect of over 50% in size
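A cell-based growth assay was used: compounds that relieve NS1-induced slow growth of budding yeast raise OD600. Assay medium was yeast nitrogen base with ammonium sulphate and -URA supplement, pH 6.0, with 2% galactose.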
Pf growth 48h: P. falciparum growth inhibition at 48 hours (one generation). P. falciparum luciferase growth in erythrocytes, 48 h. Potency, µM (highest dose often 28.7 µM), usual class: inhibitors. 5.9% of 310,000 active. AID 504832
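Here the parasites carry a stable luciferase gene and grow inside erythrocytes in Albumax-based RPMI medium with compound for one erythrocytic cycle. Activity is scored as loss of luminescent signal.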
HCV inh: blocks hepatitis C virus; Huh7.5.1 HCVcc-Cre infection, luciferase reporter, 44 h; Potency, µM (series often up to 41.8 µM), actives largely listed as inhibitors; 3.4% of 340,000 active; AID 651820
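Luciferase read-out (15 sec integration) after a 15 min room-temperature substrate step quantifies HCVcc-Cre infection. Cells, 1,000 per well, had compound added 4 h post-plating, then virus at ~0.5 moi, and were cultured 44 h.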
AMA1-RON2 inh: disrupts binding of P. falciparum AMA1 to RON2; 0.2% of 360,000 active; AlphaScreen AMA1-biotinylated RON2 peptide binding; Potency, µM (doses to about 58.2 µM), most hits filed as inhibitors; AID 720542; further: nearly all actives have a fitted effect of over 45% in size
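AMA1 (3D7) with his tag at 25 nM final met compounds first, then biotinylated RON2 peptide at 25 nM; detection used donor plus acceptor beads, 10 µg/mL apiece, read by AlphaScreen after 30 min at room temperature.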
Flu NS1 inh: validation of influenza NS1 protein function inhibitors; shares compounds with NS1 inh; influenza NS1 function cell assay, 15-point titration; activity change, negative = inhibition, % at 32.9 µM; 1,400 tested, under 10 active; AID 492980; calls by dose curve
Flu PR8 replic: reduces influenza A/PR/8/34 replication in MDCK cells; shares compounds with NS1 inh; MDCK infected influenza A/PR/8/34, virus titer TCID50; hits give low values; virus titer (log TCID50), log10 TCID50 at 5 µM; 30% of 95 active; AID 504647; call rule not given here
Hits are given with their value; [ ] = another dose, or the depositor's remark. Unless noted, the call rests on the fitted dose curve; in most records, active means well fitted curve in the direction sought with a large enough effect; inconclusive means small, poorly fitted or top-dose-only effect, or another doubt; inactive means no such curve, though single readings can be large; an effect the other way counts as inactive or inconclusive.

Screening Oc1ccc(/C=N/Nc2ncnc3c2ncn3Cc2ccccc2)cc1O returned SARS PLP yeast inconclusive, Pf growth 96h inconclusive, NS1 inh 14µM, Pf growth 48h inconclusive, HCV inh inactive, AMA1-RON2 inh inactive[2.32 µM] and Flu NS1 inh inactive.
For CC(C)C[C@H](NC(=O)c1nc[nH]c1C(=O)NC(c1ccccc1)c1ccccc1)C(=O)OC(C)(C)C the results were SARS PLP yeast inactive, Pf growth 96h inconclusive, NS1 inh 10µM, Pf growth 48h inconclusive, HCV inh inactive, AMA1-RON2 inh inactive and Flu NS1 inh inactive.
Screening CSCCC(NC(=O)c1ccc([N+](=O)[O-])cc1Cl)C(=O)OCC(=O)C12CC3CC(CC(C3)C1)C2 (stereo unspecified) returned SARS PLP yeast inactive, Pf growth 96h inactive, NS1 inh inactive, Pf growth 48h inactive, HCV inh inconclusive and AMA1-RON2 inh inconclusive.
`CC(/C=C/c1ccc(N(C)C)cc1)=N\N=C1\NC(=O)CC(C(=O)Nc2ccccc2)S1` (stereo unspecified) gave SARS PLP yeast inactive, Pf growth 96h inactive, NS1 inh 7.9µM, Pf growth 48h inactive, HCV inh inactive, AMA1-RON2 inh inactive and Flu NS1 inh inactive.
`CCOc1cc(N2CCOCC2)c(OCC)cc1NC(=O)CN1C(=O)NC2(CCCCC2C)C1=O` (stereo unspecified) gave SARS PLP yeast inactive, Pf growth 96h inactive, Pf growth 48h inconclusive, HCV inh inactive and AMA1-RON2 inh inactive.
CC(=O)Nc1nc(C)c(-c2csc(Nc3ccc(O)cc3)n2)s1 was read as SARS PLP yeast inactive, Pf growth 96h inconclusive, NS1 inh 3.16µM, Pf growth 48h 2.62µM, HCV inh 10µM, AMA1-RON2 inh inactive and Flu NS1 inh inactive.
`Cc1ccc(C)c(N2CCN(C(=O)CCNC(=O)Cn3ccc4ccccc4c3=O)CC2)c1` gave SARS PLP yeast inactive, Pf growth 96h inactive, NS1 inh inconclusive, Pf growth 48h inconclusive, HCV inh inconclusive, AMA1-RON2 inh inactive and Flu NS1 inh inactive.
`COc1ccc(OC)c(/C=N/NC(=O)Cc2nc3ccccc3[nH]2)c1` gave SARS PLP yeast inactive, Pf growth 96h inactive, NS1 inh 2µM, Pf growth 48h inactive, HCV inh inactive, AMA1-RON2 inh inactive and Flu NS1 inh inactive.
`Cc1ccc(NC(=S)NC(=O)c2cncc(Br)c2)cc1Cl` gave HCV inh inactive and AMA1-RON2 inh inactive.
Screening CCn1c(SCC(=O)N(C)CC(=O)Nc2ccc(F)c(F)c2F)nnc1-c1ccco1 returned SARS PLP yeast inactive, Pf growth 96h inactive, NS1 inh inactive, Pf growth 48h inactive, HCV inh inactive and AMA1-RON2 inh inactive.
For CCOc1ccc(C2C([N+](=O)[O-])=C(C)N(C)C(=O)N2C)cc1OC (stereo unspecified) the results were SARS PLP yeast inactive, Pf growth 96h inactive, NS1 inh inactive, Pf growth 48h inconclusive, HCV inh inconclusive and AMA1-RON2 inh inactive.
For CCCCOc1ccccc1C1NC(=O)NC(C)=C1C(=O)OCCOCC (stereo unspecified) the results were SARS PLP yeast inactive, Pf growth 96h inconclusive, NS1 inh inactive, Pf growth 48h inactive, HCV inh inactive and AMA1-RON2 inh inactive.
Screening Cc1cc(O)ccc1Nc1nc(-c2sc(N)nc2C)cs1 returned SARS PLP yeast inactive, Pf growth 96h inactive, NS1 inh 11.2µM, Pf growth 48h inactive, HCV inh inconclusive, AMA1-RON2 inh inactive and Flu NS1 inh inactive.
`CCn1c(CNC(=O)C2CCCCC2)cc2ccccc21` gave SARS PLP yeast inactive, Pf growth 96h 9.3µM, NS1 inh inconclusive, Pf growth 48h inactive, HCV inh inactive, AMA1-RON2 inh inactive and Flu NS1 inh inactive.
Screening CC(/C=C/c1ccc(N(C)C)cc1)=N/N=C1/NC(=O)CC(C(=O)Nc2ccc(Cl)cc2)S1 (stereo unspecified) returned SARS PLP yeast inactive, Pf growth 96h inactive, NS1 inh 10µM, Pf growth 48h inactive, HCV inh inactive, AMA1-RON2 inh inactive and Flu NS1 inh inactive.
For COc1cc(N)n(S(=O)(=O)c2ccc(C)cc2)n1 the results were SARS PLP yeast inactive, Pf growth 96h inactive, NS1 inh inactive, Pf growth 48h inactive, HCV inh inactive and AMA1-RON2 inh inactive.
For COc1cc(Cl)c(C)cc1NC(=O)CSC1=NCCS1 the results were SARS PLP yeast inactive, HCV inh inconclusive and AMA1-RON2 inh inactive.
For Cc1ccc2c(c1)N(CC(=O)N1CCCC1)C(=O)C(C)O2 (stereo unspecified) the results were SARS PLP yeast inactive, Pf growth 96h inconclusive, NS1 inh inactive, Pf growth 48h inconclusive, HCV inh inactive and AMA1-RON2 inh inactive.
For Cc1c(Cl)cnc(NC(=O)COC(=O)c2cccc(S(=O)(=O)N3c4ccccc4CC3C)c2)c1Cl (stereo unspecified) the results were SARS PLP yeast inactive, Pf growth 96h inactive, NS1 inh 11.2µM, Pf growth 48h inactive, HCV inh inactive, AMA1-RON2 inh inactive and Flu NS1 inh inactive.
Screening CC(=O)OC1C2CCCC1C(N1CCCC1)CC2 (stereo unspecified) returned SARS PLP yeast inactive, Pf growth 96h inactive, NS1 inh inconclusive, Pf growth 48h inactive, HCV inh inactive, AMA1-RON2 inh inactive and Flu NS1 inh inactive.
Cc1ccc(S(=O)(=O)n2nc(C)cc2N)cc1 was read as SARS PLP yeast inactive, Pf growth 96h inconclusive, NS1 inh 22µM, Pf growth 48h inactive, HCV inh inactive, AMA1-RON2 inh inactive and Flu NS1 inh inactive.
`Cc1cc(C)cc(NC(=O)CSc2nnc(-c3ccccc3C)o2)c1` gave SARS PLP yeast inactive, Pf growth 96h inactive, NS1 inh inconclusive, Pf growth 48h inactive, HCV inh inactive, AMA1-RON2 inh inactive and Flu NS1 inh inactive.
`CCCOc1c(Cl)cc(/C=N/O)cc1OCC` gave SARS PLP yeast inactive, Pf growth 96h inactive, NS1 inh inactive, HCV inh inconclusive and AMA1-RON2 inh inactive.
`CCCCCCCCCCCCCCC(O)C[N+](C)(CCO)CCO` (stereo unspecified) gave HCV inh inactive and AMA1-RON2 inh inactive.
Screening CN(C)/C=C1\SC(=S)N(c2ccc(Br)cc2)C1=O returned SARS PLP yeast inactive, Pf growth 96h inactive, NS1 inh inconclusive, Pf growth 48h 2.3µM, HCV inh inactive, AMA1-RON2 inh inactive and Flu NS1 inh inactive.
Screening Cc1ccc(S(=O)(=O)N2CCC(C(=O)OCC(=O)Nc3cc(S(C)(=O)=O)ccc3Cl)CC2)cc1C returned SARS PLP yeast inactive, Pf growth 96h inactive, NS1 inh inactive, Pf growth 48h inactive, HCV inh inactive and AMA1-RON2 inh inactive.
